Experimental data published in PubChem BioAssay (NCI).
Compounds without any hit were thinned out: in the full panel of roughly 79,000, 15% have a hit. The source made the active and inactive calls. No stated cut-off is given here; in the data, active means growth inhibition above about 70%; inactive means the rest.

How the values were obtained:
[1] = NCI Yeast Anticancer Drug Screen. Data for the rad50 strain (AID 155);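 further: 0% = growth of vehicle-only cultures of the same strain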; conditions: S. cerevisiae rad50 strain growth inhibition; at 50.0 µM; stronger effect = higher value
Procedure, shortened: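 Cells are treated with compound, grown, and their growth is then scored against vehicle-only cultures of the same repair-deficient yeast strain.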

[2] = NCI Yeast Anticancer Drug Screen. Data for the mec2-1 strain (AID 157); conditions: S. cerevisiae mec2-1 strain, at 50.0 µM, stronger effect = higher value
Procedure, shortened: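 Compounds were applied to mec2-1 yeast cells. Their growth was then compared with that of vehicle-treated cultures to give growth inhibition.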

[3] = NCI Yeast Anticancer Drug Screen. Data for the sgs1 mgt1 strain (AID 161);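 further: 0% = growth of cultures given vehicle only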; conditions: S. cerevisiae sgs1 mgt1 strain, at 50.0 µM, stronger effect = higher value
Procedure, shortened: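 Growth of a repair-deficient yeast mutant was monitored after compound treatment and expressed as inhibition relative to vehicle-treated cultures.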

[4] = NCI Yeast Anticancer Drug Screen. Data for the cln2 rad14 strain (AID 165);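 further: 0% = growth equal to vehicle treated cultures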; conditions: S. cerevisiae cln2 rad14 strain, at 50.0 µM, stronger effect = higher value
Procedure, shortened: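 Strain: cln2 rad14 yeast, altered in cell cycle control and DNA damage repair. Read-out: growth inhibition vs vehicle.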

[5] = NCI Yeast Anticancer Drug Screen. Data for the bub3 strain (AID 167); conditions: S. cerevisiae bub3 mutant strain, at 50.0 µM, stronger effect = higher value
Procedure, shortened: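 Part of a panel of yeast mutants defective in DNA damage repair or cell cycle regulation. Each strain is grown with compound, and inhibition is calculated relative to solvent-treated cultures.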

[6] = NCI Yeast Anticancer Drug Screen. Data for the mlh1 rad18 strain (AID 175); conditions: S. cerevisiae mlh1 rad18 strain growth inhibition; at 50.0 µM; stronger effect = higher value
Procedure, shortened: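 A repair-deficient yeast strain is exposed to test compound, and growth is scored relative to vehicle-treated controls.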

Measured: growth inhibition

OCCNc1ncnc2[nH]ncc12
inactive: [1] 2.75% | [2] -6.1% | [3] -20.6% | [4] -21.8% | [5] -24.2% | [6] 5.55%

COc1cc2c3cc1Oc1c(OC)c(OC)cc4c1C(Cc1ccc(O)c(c1)Oc1ccc(cc1)CC3N(C)CC2)CN(C)C4 (configuration not stated)
inactive: [1] -17.6% | [2] -37.9% | [3] -3.6% | [4] -17.4% | [5] 3.35% | [6] 25.1%

O=C(O)C(CCl)(CCl)CCl
inactive: [1] 19.4% | [2] 1.3% | [3] 1.05% | [4] 17.6% | [5] 13.8% | [6] 15.2%

O=c1[nH]c(SCc2ccco2)nc2ccccc12
inactive: [1] 0.05% | [2] 12.7% | [3] 6.3% | [4] -23.7% | [5] 1.8% | [6] -1.75%

Cc1cc(S(=O)(=O)Cl)ccc1Cl
inactive: [1] 14.6% | [2] 1.3% | [3] -0.6% | [4] -29.2% | [5] 9.05% | [6] 7.6%

COC(=Nc1cccc2ccccc12)Nc1cccc2ccccc12
inactive: [1] 1.95% | [2] -3.5% | [3] -4.35% | [4] 7.95% | [5] -2.3% | [6] -2%

Cc1cc(-c2cscn2)c(O)c([N+](=O)[O-])c1
inactive: [1] 3.05% | [2] 3.9% | [3] 27.2% | [4] 12.4% | [5] 1.5% | [6] 7.6%

Cc1cc2c(c(C(=O)NCC(=O)O)c1)Oc1c(cc(C)cc1C(=O)NCC(=O)O)S2
inactive: [1] -17% | [2] 20.1% | [3] -4.95% | [4] 14.8% | [5] -29.9% | [6] 20.9%

Nc1nc2c(c(-c3ccccc3Cl)n1)COC/C2=C\c1ccccc1Cl
inactive: [1] 15.7% | [2] 18.8% | [3] 54% | [4] 25.1% | [5] 41.1% | [6] 50%

CC1=NNC(c2ccco2)C1 (configuration not stated)
inactive: [1] 10.2% | [2] 5.6% | [3] 12.8% | [4] 18.1% | [5] 11.9% | [6] 5.7%

COC(=O)/C=C/c1c(=O)c(C(=O)OC)cn2cnc3nc[nH]c3c12
inactive: [1] -14.5% | [2] 2.35% | [3] -20.6% | [4] -13.3% | [5] -5.9% | [6] -5.8%

c1ccc(CNc2ncnc3n[nH]nc23)cc1
inactive: [1] -14% | [2] -11.8% | [3] 1.2% | [4] 0.3% | [5] 20.1% | [6] -8.3%

c1ccc2c(c1)NC(SSC1Nc3ccccc3S1)S2 (configuration not stated)
inactive: [1] -2.4% | [2] -21.1% | [3] -2.65% | [4] -0.55% | [5] -11.1% | [6] 1.65%

O=C(O)c1ccc(-c2nn[nH]n2)cc1
inactive: [1] -0.85% | [2] -10.1% | [3] -4% | [4] -11.8% | [5] -18.9% | [6] -15.2%

Clc1ccccc1N=Cc1ccc(C=Nc2ccccc2Cl)cc1
inactive: [1] 26.9% | [2] 23.8% | [3] 34% | [4] 3.3% | [5] 38.5% | [6] 25.9%

COc1cc(NCCCCCCNCC(C)C)c2nccc(C)c2c1
inactive: [1] 53.1% | [2] 44.5% | [3] 62.8% | [4] 18.1% | [5] 37.6% | [6] 21.6%

O=C(O)C[C@H]1CCCCC12CCOC2=O (some centres not stated)
inactive: [1] 10.8% | [2] 6.7% | [3] -0.7% | [4] -18.6% | [5] 22% | [6] 9.85%

CCOC(=O)/C(C#N)=C(\C)c1ccccc1
inactive: [1] 9.65% | [2] -5.3% | [3] 1.2% | [4] 5.15% | [5] -25.7% | [6] -17.6%

O=C(O)C(=C\c1ccccc1)/C(=C\c1ccccc1)C(=O)OCc1ccccc1
inactive: [1] 16.9% | [2] 5.3% | [3] 19.9% | [4] -0.4% | [5] 47.5% | [6] 8.4%

Cc1ccsc1S(N)(=O)=O
inactive: [1] -21.1% | [2] -23.1% | [3] -10.6% | [4] -12.2% | [5] 11.4% | [6] -6.75%

Cn1nnc(CCCl)n1
inactive: [1] -5.35% | [2] -5.1% | [3] -8.15% | [4] -36.9% | [5] 16.8% | [6] 5.5%

CC(=O)N1C(OC(C)C)CC(C)N1c1ccccc1 (configuration not stated)
inactive: [1] -7.45% | [2] -15.8% | [3] -38.4% | [4] 3.35% | [5] -22.8% | [6] -38.3%

COC(=O)/C(C#N)=C(/NCCN)Nc1ccccc1
inactive: [1] -10.5% | [2] -16.4% | [3] -39% | [4] 10.1% | [5] -3.1% | [6] -8.15%

O=C1c2ccccc2C(=O)c2c1cc1c(c2O)OCO1
inactive: [1] 23.4% | [2] 13.4% | [3] 20.1% | [4] -10.2% | [5] -38% | [6] 46.9%

CC1COC2(CCCCC2)O1 (configuration not stated)
inactive: [1] -25.2% | [2] -3.45% | [3] -44.1% | [4] -37% | [5] -14.8% | [6] -26.1%

COC(=O)C(NC(=O)C(=O)NC(C(=O)OC)C(C)(C)S)C(C)(C)S (configuration not stated)
inactive: [1] 3.85% | [2] -9.1% | [3] -2.3% | [4] -12.7% | [5] -5% | [6] 4.25%

COc1ccccc1N=Nc1c(O)n(-c2ccccc2OC)c(=S)n(-c2ccc(I)cc2)c1=O
active: [1] 96% | [2] 96.2% | [3] 96% | [4] 92.8% | [5] 95.2% | [6] 96.7%

CCC1CN2C(=N1)c1ccccc1-c1cc([N+](=O)[O-])ccc12 (configuration not stated)
active: [1] 94% | [6] 94.2%
inactive: [2] 43% | [3] -20.2% | [4] 51.3% | [5] 54%

N#Cc1ccc(/C=C2\Cc3ccccc3C2=O)cc1
inactive: [1] -30.6% | [2] -29.7% | [3] -35% | [4] 9.5% | [5] -18.8% | [6] 3.5%

CCOC(=O)C(C)c1nc2cc(C(F)(F)F)ccc2[nH]c1=O (configuration not stated)
inactive: [1] 3.55% | [2] 7.1% | [3] 8.1% | [4] 7.5% | [5] 19.7% | [6] -21.2%

CC1=C(C(=O)Nc2ccccc2C)C(c2ccco2)C(C(=O)Nc2ccccc2C)=C(C)N1C
inactive: [1] -7.45% | [2] -6.6% | [3] -38.1% | [4] -15.5% | [5] -9.6% | [6] -8.8%

O=C1c2ccccc2S(=O)N1OCc1ccccc1 (configuration not stated)
inactive: [1] -0.85% | [2] 0.75% | [3] 15.4% | [4] -16.6% | [5] 0.95% | [6] 9.6%

C=C1CC(C)(COc2ccc3c(C)cc(=O)oc3c2)OC1=O (configuration not stated)
inactive: [1] 52.9% | [2] 46.1% | [3] 47.8% | [4] 48.5% | [5] 20.4% | [6] 54.5%

CC1CCc2nc(N)sc2C1 (configuration not stated)
inactive: [1] 14.4% | [2] 11.9% | [3] 18.9% | [4] 8.35% | [5] 1.1% | [6] 5.9%

CC1CC(=O)C2CC(Cl)CCC2(C)C1C (configuration not stated)
inactive: [1] -18.1% | [2] -22.6% | [3] -4.6% | [4] -45.4% | [5] -27.4% | [6] -6.05%

COc1cc(OC)c([N+](=O)[O-])cc1/C=C/C(=O)O
inactive: [1] -5.25% | [2] -3.35% | [3] 8% | [4] 6.15% | [5] 9.95% | [6] 4.05%

C/C(=N\N(c1ccccc1)c1ccccc1)c1c(O)cc(C)oc1=O
inactive: [1] -25.8% | [2] 8.2% | [3] 12.9% | [4] -27.4% | [5] 3.05% | [6] 14.8%
